Test results published in the supplement of paper PMC6555819.

tested on: VDR:RXRa (NR concentration 270 nM, RXRa partner concentration 90 nM); experiment: PBM binding z-score (relative to random genomic background probes); higher = stronger binding; sequences stand for … in GC…GCGATTGACAGCGTAGAATGAAGG
Description: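 Protein-binding microarray (Agilent 4x180K custom design, double-stranded 60-nt probes: 5' GC cap, 34-nt variable region, 24-nt constant primer region; full probe sequence given). Purified or IVT nuclear receptor:RXRα heterodimers (3:1 NR:RXRα, mostly 270:90 nM) or homodimers were incubated for 1 h in PBS with 2% milk and no ligand, then detected with Alexa488 antibodies. Fluorescence from o1-orientation probes (~5 replicates averaged) was converted to z-scores against 500 random hg19 background probes. Variable regions are seed direct-repeat (DR0–DR5) sites, all their single-nucleotide variants and half-site ablations.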

Sequence | PBM binding z-score
ATCGAAAGGTAGAAGGTGAGTATACCCACCCGAA | -0.0163
TCTAGTTGGCCAAAGGTCACACACTCGAAATGCG | 4.93
GCGACTGGGGCTAAGCAGGTTACCATAAGGTTGG | -0.0992
GTACCAAGGTGAATTGGTCGTTGATGAGTAGGCG | -0.409
TCACCAAGGTGAAGGTCGTTGATCCCTCTGTAGA | 1.34
CGAACTAGGTCAGTACAGGACAGTGAAGGATGAT | 0.713
ACTTACGGGTCAACGAGGTTATGGCACGCGTATA | 7.66
GCCTATAGGTAATACAAGGTGAAAGTCCGATTGT | 0.256
CGAACTAGGTCATCCAGGACTGTGAATACATTGA | 2.81
TCATATAGGTAAATGTTAGGTGAAAGTCCGATCT | 1.23
CCTGCTAGGTCAATGGTCTGCTAAAGCAGCTCGC | 0.867
TATACAGTGTCAAAGGCCAGAGTACGAATGTCGA | 0.815
ATCTCTAGGTAAGACTCAGTTTAGTGAAGAACGC | 0.468
GCTCGGAGGACAAGGTCAGAGGTTTGTCCGTAGA | 1.81
TCTTGTAGATCAATAGAGGTTAAGAACGTGCGCT | 1.27
AATACAGGGTCACTATGCCAGAGTAGGTACGAAT | 3.91
TAGCCTAGGTCATTGGGCCAGTCTAGTACGCATC | 1.98
GCTTGTAGATCAAGGTTCAGAAAGACTAAGCTAA | 0.919
CCTATTAGCTGACCATAAGGGCAACCGAAGCTCG | 0.159
TAGCCTAGGTCATTGGGGCAGTATAGTACGCATC | 3.19

Sequence | PBM binding z-score
CTATCAAGGTGAACAAGGTCGTTGATTACTATTC | 6.12
GATACAGGGTCAGCTAGAGGCCAGCGTATGGAAA | 3
CCGACTGGGGCATAAGGTTAACATAAGCCAGCCC | 0.684
CCAGACAGGTCAAAGGTAACTCAGTCTGGTACGC | 3.86
ACTATTAGTTGACTTACGGCAACCGATACGACGC | 0.0942
CCTACTGGGCAACGAAAGGTCATTGATTCAGTGA | 3.7
CCTAGTTGGTCAAGGTCACAAACGCTATAGGTAC | 3.73
CCTACTGGGGCATCAGGTCATTGATATCAACGTT | 1.85
AATACAGGGTCACTCGGCCAGAGTAGGTACGAAT | 4.3
TCAGACAGGTGAATGTAACTCAGGTACGCAGTCG | 0.512
TCGAGTAGGTGACCAATGGGGCATTCAGCTTTCT | -0.154
GCTAGCAGGCCATTAGGGTCACTCAATGACGGGC | 4.6
ACTATTAGTTGAGACGACGGCAACCGATAGGTTG | -0.484
ATCGAAAGGTCGACGAGGTGAGGATACACCGTTT | 5.19
TAGCCTAGGTCATTTAGGGGCCAGTATAGAAAGC | 3.03
ATCCCTAGGTAACAAGTTCAGTGAAAGAGAGGAC | 1.91
ACAGACAGGTGAGTGAAGGTAACTCATCTGGACG | -0.347
AGAACGAAGGCAATGAGTTGATAGCACGGGTGGC | 0.485
ACAGACAGGTGATGAAGGTGACTCAGGCTATCAT | 0.516
CCTATCAGGCCAATCTGGGTCACTCAAGGCTTGA | 0.878
